This is a sample that favours compounds with a hit; in the whole collection about 12% have one here.
HP1b binding inh: HP1-beta chromodomain-methylated histone interaction inhibition. Potency, µM (doses to about 114 µM), actives largely listed as inhibitors. AlphaScreen HP1-beta / biotin-H3K9me3 peptide binding. P83916. 390,000 tested, 0.56% active; note: nearly all actives have a fitted effect of over 70% in size
Target sequence (P83916 whole entry, looked up): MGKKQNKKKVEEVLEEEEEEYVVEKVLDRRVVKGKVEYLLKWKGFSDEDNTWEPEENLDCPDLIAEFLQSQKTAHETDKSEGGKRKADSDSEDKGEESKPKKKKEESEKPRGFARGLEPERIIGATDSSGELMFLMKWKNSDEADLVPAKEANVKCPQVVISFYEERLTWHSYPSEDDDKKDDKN
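Compound inhibition of the preformed complex between 50 nM HP1-beta and 50 nM biotinylated H3K9me3 peptide was read by AlphaScreen. Buffer was PBS pH 7.4 with 0.01% Tween-20. Incubations ran 30 min at room temperature, with 10 ug/mL donor/acceptor beads.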
JMJD2A Tudor inh: blocks the human JMJD2A Tudor domain | O75164 | AlphaScreen JMJD2A-Tudor / H3K4me3 peptide binding | Potency, µM (highest dose often 114 µM), hits mostly inhibitors | 390,000 tested, 4.4% active | AID 504339; note: nearly all actives have a fitted effect of over 50% in size
Sfp PPTase inh: Sfp phosphopantetheinyl transferase inhibition. Potency, µM, usual class: inhibitors. AID 1490. Q9F4F7. Biochemical Sfp PPTase activity, qHTS. 310,000 tested, 3.5% active;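 note: the enzyme is Sfp with the accession as filed and its product quenches rhodamine fluorescence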
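With Hepes-Na pH 7.6 buffer containing 10 mM MgCl2, Sfp (15 nM) modified BHQ-2-YbbR (12.5 uM) using rhodamine-CoA (5 uM). Two reads 30 minutes apart at 525/598 nm yielded each well's rate.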
BAZ2B block: BAZ2B (human) inhibition; Q9UIF8; AlphaScreen BAZ2B-H3K14Ac peptide displacement; Potency, µM (top dose mostly 114 µM), most hits filed as inhibitors; 360,000 tested, 4.4% active; note: nearly all actives have a fitted effect of over 60% in size
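Compounds, titrated to a top concentration of 110 uM, were incubated 30 min at room temperature with preformed BAZ2B/acetyl-K14 H3 peptide complex (50 nM each). Proximity signal was measured by AlphaScreen after 20 min with beads.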
G9a inh: inhibitors of human histone lysine methyltransferase G9a | G9a H3K9 monomethylation, AlphaScreen, 2 h | Potency, µM (titrated, usually from 102 µM), hits mostly inhibitors | 350,000 tested, 8.8% active | AID 504332 | Q96KQ7; note: nearly all actives have a fitted effect of over 75% in size
Target sequence (Q96KQ7 913-1193 limits assumed): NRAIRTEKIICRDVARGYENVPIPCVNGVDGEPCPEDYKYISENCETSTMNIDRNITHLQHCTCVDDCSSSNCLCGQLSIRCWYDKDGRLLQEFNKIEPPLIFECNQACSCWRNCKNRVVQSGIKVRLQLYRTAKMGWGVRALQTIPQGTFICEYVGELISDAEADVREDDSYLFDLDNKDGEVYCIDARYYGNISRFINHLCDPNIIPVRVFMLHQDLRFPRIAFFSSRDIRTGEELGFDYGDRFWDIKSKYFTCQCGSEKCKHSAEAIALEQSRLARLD
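Quantitative HTS format: methyltransferase activity on a biotin-tagged H3K9 peptide is measured by AlphaScreen, using a rabbit anti-monomethyl-H3K9 antibody with streptavidin donor and anti-IgG acceptor beads. Final levels are 20 nM enzyme, 500 nM peptide, 20 uM SAM; 2 h RT.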
Of the large screens only hits and unclear results are named; the others gave an inactive call; ! = a repeat was not active. Calls come from the whole dose curve; as a rule, active = well fitted curve in the direction sought with a large enough effect; inconclusive = small, poorly fitted or top-dose-only effect, or another doubt; inactive = no such curve, though single readings can be large; an effect the other way counts as inactive or inconclusive.

CC(=O)c1ccc(NC(=O)CN(C)S(=O)(=O)c2cnc[nH]2)cc1	none (no result: Sfp PPTase inh)
CCc1c(C)sc2c1CCN(Cc1cccc(F)c1)C2c1ccccc1 (configuration not stated)	JMJD2A Tudor inh inconclusive, BAZ2B block inconclusive (no result: Sfp PPTase inh)
COc1cc(/C=C/c2nc3ccccc3s2)cc(OC)c1O	BAZ2B block inconclusive, G9a inh 50.1µM
Cc1c(CNCc2ccc(Cl)cc2)c(C(=O)O)c(C)n1Cc1ccc(F)cc1	none (no result: Sfp PPTase inh)
COc1cc(C(=O)OCCNC(=O)c2cccnc2)cc(OC)c1OC	JMJD2A Tudor inh inconclusive (no result: Sfp PPTase inh, BAZ2B block, G9a inh)
CC(C)Oc1ccc(-c2cc(C(=O)NCCN3CCOCC3)c3ccccc3n2)cc1	Sfp PPTase inh 79.4µM, BAZ2B block inconclusive
Cc1ccc(NC(=O)Cn2c(O)c(N=NC(N)=O)c3ccccc32)cc1	none
CC(=O)Nc1ccc(-n2nnnc2SCC(=O)NC2CCCC2)cc1	none
Cc1cc2cc(CNC(=S)Nc3ccc(OC(F)(F)F)cc3)ccc2[nH]1	JMJD2A Tudor inh inconclusive
CC(=O)Nc1ccc(/C=N/Nc2nncc3ccccc23)cc1	Sfp PPTase inh 89.1µM
O=c1[nH][nH]c(-c2ccccc2O)c1C(C[N+](=O)[O-])c1ccccc1 (configuration not stated)	BAZ2B block inconclusive, G9a inh inconclusive
OC(CNCC(c1ccco1)N1CCCCC1)c1ccccc1 (configuration not stated)	JMJD2A Tudor inh 1.12µM, Sfp PPTase inh inconclusive, BAZ2B block 50.1µM, G9a inh 2.24µM
O=c1c2ccccc2c(-c2ccccc2)nn1Cc1c(Cl)cccc1Cl	none
COc1ccc(C(=O)COC(=O)c2ccc(Cl)nc2)c(OC)c1	BAZ2B block 79µM (no result: Sfp PPTase inh)
CCC(C)N(C(=O)CSc1nc2ccc(OC)cc2[nH]1)C1CCS(=O)(=O)C1 (configuration not stated)	G9a inh 40µM (no result: Sfp PPTase inh)
COc1cc(OC)cc(C(=O)NC(=S)NNC(=O)Cc2cccs2)c1	G9a inh 8.9µM
Cc1c(Cl)cccc1NC(=S)/C(=C(\[O-])c1ccc(Cl)s1)[n+]1ccccc1	HP1b binding inh inconclusive, JMJD2A Tudor inh 44.7µM, BAZ2B block inconclusive, G9a inh inconclusive
O=C(O)c1c(Sc2ccccc2)c2cc(Cl)ccc2n1Cc1ccc(Cl)cc1	none (no result: HP1b binding inh, JMJD2A Tudor inh, BAZ2B block, G9a inh)
Cc1cc(C)cc(NC(=O)CN2C(=O)c3ccccc3Sc3ccc(C(=O)N4CCCC4)cc32)c1	G9a inh inconclusive (no result: Sfp PPTase inh)
O=C1C2=CC[C@H]3C(=O)N(Cc4ccc5c(c4)OCO5)C(=O)[C@@H]3[C@@H]2[C@H](O)[C@@H]2O[C@H]12	none (no result: HP1b binding inh, JMJD2A Tudor inh, BAZ2B block, G9a inh)
c1ccc(CNc2nc(N3CCN(Cc4ccccc4)CC3)nc3ccccc23)cc1	Sfp PPTase inh 56.2µM, BAZ2B block 50.1µM, G9a inh inconclusive
COc1ccc(N2CCN(C(=O)CSc3c4c(nc5ccc(Cl)cc35)CCCC4)CC2)cc1	JMJD2A Tudor inh 22µM, G9a inh 11µM (no result: Sfp PPTase inh, BAZ2B block)
COc1ccc(Nc2nc(C(=O)NCc3ccco3)cs2)cc1	JMJD2A Tudor inh inconclusive, BAZ2B block 79.4µM, G9a inh inconclusive
CC(=O)c1ccc(S(=O)(=O)Nc2ccc(N3CCOCC3)cc2)cc1	G9a inh 28µM
CCOC(=O)c1ccc(-n2c(CCC(=O)O)ccc2-c2ccc(F)cc2)cc1	G9a inh 45µM
Cc1ccc(-c2nc3cc(C(C)C)ccc3o2)cc1NC(=O)c1cc2ccccc2o1	none (no result: Sfp PPTase inh)
CCN1CCN(Cc2ccc(NC(=O)c3ccc(C)c(NC(=O)c4nccn4C)c3)cc2C(F)(F)F)CC1	none
Cc1ccc(O)c(C(=O)c2cnn(-c3ccccc3)c2)c1	JMJD2A Tudor inh 16µM
O=C(Cn1c(=O)n(Cc2ccco2)c(=O)c2c3c(sc21)CCCC3)Nc1ccccc1	HP1b binding inh inconclusive, Sfp PPTase inh inconclusive
COc1nc(N)nc(NC(=O)c2cccs2)c1N=O	JMJD2A Tudor inh 28µM (no result: Sfp PPTase inh, BAZ2B block, G9a inh)
Cc1occc1C(=O)N/N=C/C1=C(N2CCOCC2)C(=C\c2ccc(Cl)cc2)/CC1	none
Cc1nn(C(C)C(=O)N/N=C/c2ccc(N(C)C)cc2)c(C)c1[N+](=O)[O-] (configuration not stated)	JMJD2A Tudor inh inconclusive, BAZ2B block inconclusive, G9a inh 56µM
CCc1ccc(S(=O)(=O)/N=C2/C=C(Sc3ncn[nH]3)C(=O)c3ccccc32)cc1	HP1b binding inh inconclusive, JMJD2A Tudor inh 4µM, Sfp PPTase inh 3.5µM, BAZ2B block 45µM, G9a inh 1.4µM
COc1cccc(-c2nnc(SCC(=O)N3CCCCC3)o2)c1	G9a inh 16µM (no result: Sfp PPTase inh)
Cc1ccccc1C(=O)NCC(=O)OC(C(=O)Nc1cc(C(F)(F)F)ccc1Cl)c1ccccc1 (configuration not stated)	none (no result: HP1b binding inh, Sfp PPTase inh, BAZ2B block, G9a inh)
CC1CCc2[nH]c3ccc(C(=O)Nc4ccc(C(=O)N(C)C)cc4)cc3c2C1 (configuration not stated)	none (no result: G9a inh)
CCCCCCCCCCCCCCCCn1cc[n+](Cc2ccccc2)c1C	Sfp PPTase inh 12.6µM (no result: HP1b binding inh, JMJD2A Tudor inh, BAZ2B block, G9a inh)

Screening results (PubChem)
